Data on 17 compounds can be found in PubChem BioAssay (EPA / NIEHS).

The structures appear in SMILES notation. Results filed as inconclusive are left out. Active and inactive are the calls of the source. Rule for the calls: active = hit-call score of the fitted dose curve at least 0.9, where 1 is the maximum; inconclusive = response in the unintended direction; inactive = score below 0.9.

Estrogen receptor (Homo sapiens), sequence (P03372 whole entry, looked up): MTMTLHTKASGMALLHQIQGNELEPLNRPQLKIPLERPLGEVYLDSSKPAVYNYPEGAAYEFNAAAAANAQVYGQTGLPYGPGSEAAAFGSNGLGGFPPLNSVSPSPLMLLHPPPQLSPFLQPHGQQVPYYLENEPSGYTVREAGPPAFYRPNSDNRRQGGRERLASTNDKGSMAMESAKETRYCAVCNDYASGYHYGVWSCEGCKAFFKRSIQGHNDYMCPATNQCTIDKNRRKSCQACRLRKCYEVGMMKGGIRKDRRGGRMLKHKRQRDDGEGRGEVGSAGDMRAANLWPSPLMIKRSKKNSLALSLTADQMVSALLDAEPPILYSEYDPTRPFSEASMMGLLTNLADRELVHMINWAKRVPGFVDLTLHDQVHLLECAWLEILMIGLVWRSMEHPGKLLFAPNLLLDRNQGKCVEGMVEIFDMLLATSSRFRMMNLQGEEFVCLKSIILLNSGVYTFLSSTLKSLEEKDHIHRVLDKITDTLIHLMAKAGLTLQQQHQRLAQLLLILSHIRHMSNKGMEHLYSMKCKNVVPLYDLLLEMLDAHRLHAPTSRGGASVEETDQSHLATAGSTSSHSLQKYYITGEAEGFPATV

This assay has as its target Estrogen receptor (Homo sapiens) (UniProt P03372). Briefly: NVS_NR_hER: NovaScreen (NVS) Nuclear Receptor Binding Assay for human Estrogen Receptor (ER) (AID 2283348). In short, it runs like this:
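MCF7-derived receptor extract, radiolabelled ligand, competitive displacement. Read: scintillation counts at 18 h. DMSO = negative control/baseline. Primary 25 uM duplicate; follow-up concentration–response.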
On to `CN1CCc2cccc3c2[C@H]1Cc1ccc(O)c(O)c1-3`, for which the concentration at half-maximal activity (AC50) (commonly the concentration at which the activity in the assay is half-maximal) was 0.02 µM (active).

On to `CCC(C)(C)C1CCC(=O)CC1`, for which the concentration at half-maximal activity (AC50) was 0.983 µM (active).

Turning to `CC(C)(C)c1ccc(S)cc1`, the half-maximal activity concentration (AC50) was 0.283 µM (active).

In the case of `CCNC(=S)NCC`, the call was inactive.

Turning to `CCCCCCOc1ccc(O)cc1`, the concentration at half-maximal activity (AC50) was 12 µM (active).

For `CCCCCCCCOC(=O)c1ccc(O)cc1`, the AC50 is 2.7 µM (active).

With `CCCCCCCCCOS(=O)(=O)O`, the AC50 was 11.1 µM (active).

As for `CC12CCC(C1)C(C)(C)C2O` (configuration not stated), the call was inactive.

As for `c1ccc(OCCOc2ccccc2)cc1`, the compound was classed as inactive.

For `CCCCCCC(C)O` (configuration not stated), the AC50 is 43.2 µM (active).

`CCCCC/C=C\C=C\C(=O)OCC`: the half-maximal activity concentration (AC50) is 42.7 µM (active).

As to `CCC(=O)OC(C)(C)C1CC=C(C)CC1` (configuration not stated), the outcome was inactive.

Consider `Cc1cccc(O)c1`, for which the result was inactive.

For `CCc1cccc(O)c1`, the result was inactive.

For `CCOCC(C)O` (configuration not stated), the compound was called inactive.

As for `CC(O)CN` (configuration not stated), the outcome was inactive.

Take `COc1ccccc1O`: the result was inactive.
